The text below walks through data of PubChem BioAssay (Tox21).

Records with an inconclusive call do not appear. Active and inactive are the calls of the source. The call rests on the fitted dose curve; in most records, active means well fitted curve in the direction sought with a large enough effect in the signal ratio in the repeat runs (not every such curve was filed as active); inconclusive means weak or mixed curves, or a change in a side signal; inactive means no such curve, though single readings can be large or run the other way; the % refers to the signal ratio.

The nature of this assay: qHTS assay to identify small molecule agonists of the NFkB signaling pathway (AID 1159509). The following applies: NFkB-bla ME-180 cells, beta-lactamase FRET ratio, 5 h; series mostly up to 61 µM. From the text:
National Center for Advancing Translational Sciences [NCATS]
NIH Chemical Genomics Center [NCGC]
U.S. Environmental Protection Agency [EPA]
National Institutes of Environmental Health Sciences [NIEHS]
National Toxicology Program [NTP]
U.S. Food and Drug Administration [FDA]
Transcription factors and their stimulated target gene expression play pivotal roles across many cellular processes including responses to environmental stimuli. Proper regulation of associated pathways is critical to maintain cell health and function. Constitutive activation of transcription factor pathways has been implicated in tumors as it may block cellular functions such as apoptosis and lead to invasion and metastasis. One important transcription factor that stimulates gene expression in response to cytokines, UV radiation, and other stimuli is nuclear factor-kappa B (NFkB). To measure activation of the NFkB pathway, the CellSensor NFkB-bla ME-180 cell line (Life Technologies, Carlsbad, CA) that stably expresses beta-lactamase reporter gene under the regulation of a NF-kB response element was used. This assay allows measurement of the NFkB pathway activity induced by compounds in a ME-180 cell line. This system quantitates NF-kB activity using a FRET-based assay system where beta-lactamase expression disrupts FRET, allowing for fluorescent measurement of activity. This cell line has been used to screen the Tox21 10K compound library and to identify compounds that induce the NFkB pathway activity.
Tox21 Assay Protocol Summary:
NFkB-bla ME-180 cells were dispensed at 2,000 cells/6 uL of assay medium per well into black wall/clear-bottom 1536-well plates using a Multidrop Combi (ThermoFisher Scientific, Waltham, MA) dispenser. After the assay plates were incubated at 37 C and 5% CO2 for an overnight, 23 nL of compounds dissolved in DMSO, positive controls or DMSO only was transferred to the assay plate by a Pintool station (Kalypsys, San Diego, CA). The assay plates were incubated at 37 C and 5% CO2 for 5 hr. One uL of LiveBLAzer B/G FRET substrate (Life Technologies) was added using a Flying Reagent Dispenser (Aurora Discovery, San Diego, CA) and the plates were incubated at room temperature for 1.5 hr. Fluorescence intensity (405 nm excitation, 460 nm and 530 nm emissions) was measured using an Envision plate reader (PerkinElmer, Shelton, CT).
Turning to `O=C(Cl)c1ccc(F)c(Cl)c1`, the result was inactive.

In the case of `Nc1ccccc1Nc1ccccc1`, the outcome was inactive.

On to `Cc1c(Cl)cccc1[N+](=O)[O-]`, for which the result was inactive.

For `Nc1cccc2c(=O)[nH][nH]c(=O)c12`, the outcome was inactive.

For `CCc1cnc(C(=O)O)c(C(=O)O)c1`, the outcome was inactive.

As to `C/C=C1\[C@H]2C=C(C)C[C@]1(N)c1ccc(=O)[nH]c1C2`, the outcome was inactive.

As to `CC1(COc2ccc(CC3SC(=O)NC3=O)cc2)CCCCC1` (stereo not given), the result was inactive.

Turning to `CCC[Si](OC)(OC)OC`, the result was inactive.

Turning to `Sc1nc(S)nc(S)n1`, the outcome was inactive.

`CNc1ccccc1`: the result was inactive.

Turning to `CCCCCCCCCC(C)C=O` (stereo not given), the outcome was inactive.

For `Clc1nc2ccccc2nc1Cl`, the result was inactive.

For `COc1ccc(C(=O)Nc2ccccc2)cc1[N+](=O)[O-]`, the result was inactive.

On to `O=C(O)c1ccc2c(c1)nc(C(=O)NC1CCN(C3CC3)CC1)n2Cc1cc(-c2ccc(Cl)s2)on1`, for which the outcome was inactive.

With `CO[C@@H]1COCC[C@@H]1N[C@@H]1CC[C@@](C(=O)N2CCc3ncc(C(F)(F)F)cc3C2)(C(C)C)C1`, the result was inactive.

Take `CC1(C)C(=O)NC(=O)N1CO`: the result was inactive.

Take `COC(=O)Cc1cccc2ccccc12`: the outcome was inactive.

On to `S=c1[nH][nH]c(=S)s1`, for which the outcome was inactive.

On to `CCCCCCC/C=C/C=O`, for which the result was inactive.

On to `O=C(O)c1cccc(C(=O)O)c1C(=O)O`, for which the result was inactive.

Turning to `COc1ccc(CN(CCN(C)C)c2ncccn2)cc1`, the outcome was inactive.

With `COC(=O)C(C)(C)C`, the result was inactive.

Consider `O=C(OC1C[C@H]2CC[C@@H](C1)[N+]21CCCC1)C(O)(c1ccccc1)c1ccccc1` (stereo not given in full), for which the outcome was inactive.

For the compound `CCCCCCCCCCCCCCCCN`, the result was inactive.

As for `OCCCO`, the result was inactive.

In the case of `Oc1ccc(CCNCCCCCCNCCc2ccccc2)cc1O`, the result was inactive.

With `OCC(O)c1ccccc1` (stereo not given), the result was inactive.

For `[O-][n+]1ccc(Cl)cc1`, the result was inactive.

Turning to `CCCCCCOC(=O)c1ccccc1`, the outcome was inactive.

With `Cc1ccccc1CCO`, the result was inactive.

`Nc1ccc(C(=O)Oc2ccccc2)c(O)c1`: the result was inactive.

Consider `COc1cc(CNC(=O)CCCC/C=C/C(C)C)ccc1O`, for which the result was inactive.

On to `Cc1ccc2ccccc2c1[N+](=O)[O-]`, for which the result was inactive.

Consider `CCc1ccc2c(c1)C(=O)c1ccccc1C2=O`, for which the result was inactive.

As for `C=Cc1ccc(C=C)cc1`, the outcome was inactive.

In the case of `CC(C)NC(=O)c1ccccc1N`, the result was inactive.

Take `O=C(NC1CCN(CCc2c[nH]c3ccccc23)CC1)c1ccccc1`: the result was inactive.

As for `O=C(O)COCC(=O)O`, the outcome was inactive.

`CCCCC(CC)COCCC#N` (stereo not given): the outcome was inactive.

As for `O=C1c2ccccc2C(=O)C1c1ccc2ccccc2n1`, the result was inactive.
